The record followed here is paper PMC7862700, “An all-to-all approach to the identification of sequence-specific readers for epigenetic DNA modifications on cytosine”.

Holding throughout (assay): DAPPL (digital affinity profiling via proximity ligation, sequencing); 10 mM Tris-HCl pH 7.5, 50 mM NaCl, 1 mM DTT, 4% glycerol, room temperature, 30 min; GST-TFs on glutathione beads, 16-mer random dsDNA library, 0.1% formaldehyde crosslink after washing; high values mean tight binding
Assay [1] addresses T1, FLI1 (Homo sapiens, UniProt Q01543 1-452).
T1 sequence: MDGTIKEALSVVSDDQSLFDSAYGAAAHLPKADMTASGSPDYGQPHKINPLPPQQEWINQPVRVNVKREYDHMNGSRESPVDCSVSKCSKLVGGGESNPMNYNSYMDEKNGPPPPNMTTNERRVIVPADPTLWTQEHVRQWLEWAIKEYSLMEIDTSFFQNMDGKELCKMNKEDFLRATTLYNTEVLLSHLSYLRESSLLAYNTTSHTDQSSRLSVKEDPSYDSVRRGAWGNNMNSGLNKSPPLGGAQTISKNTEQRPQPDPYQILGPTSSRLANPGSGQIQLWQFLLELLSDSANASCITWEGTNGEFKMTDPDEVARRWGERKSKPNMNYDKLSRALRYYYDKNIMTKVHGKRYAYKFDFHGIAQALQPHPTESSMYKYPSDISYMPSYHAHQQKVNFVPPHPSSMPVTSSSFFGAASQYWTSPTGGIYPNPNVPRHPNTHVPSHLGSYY
Particulars: protein: recombinant; tags: N-terminal GST; dsDNA, one strand shown. In a few lines:
(§1)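 Pools were built from human transcription factors expressed in yeast as GST fusions, captured on glutathione beads and DNA-barcoded, along with a tag-only sample. Incubation with 200 nmole of a 16-mer random double-stranded DNA library lasted 30 min at room temperature in Tris/NaCl/DTT/glycerol buffer, and was followed by washing, 0.1% formaldehyde crosslinking, proximity ligation, PCR amplification and Illumina NextSeq500 sequencing. Binding signal is the quotient of each hexamer's read frequency for a factor and its frequency for the tag-only sample.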

Assay [2] has as its target T2, ELK1 (Homo sapiens, UniProt P19419 1-428).
T2 sequence: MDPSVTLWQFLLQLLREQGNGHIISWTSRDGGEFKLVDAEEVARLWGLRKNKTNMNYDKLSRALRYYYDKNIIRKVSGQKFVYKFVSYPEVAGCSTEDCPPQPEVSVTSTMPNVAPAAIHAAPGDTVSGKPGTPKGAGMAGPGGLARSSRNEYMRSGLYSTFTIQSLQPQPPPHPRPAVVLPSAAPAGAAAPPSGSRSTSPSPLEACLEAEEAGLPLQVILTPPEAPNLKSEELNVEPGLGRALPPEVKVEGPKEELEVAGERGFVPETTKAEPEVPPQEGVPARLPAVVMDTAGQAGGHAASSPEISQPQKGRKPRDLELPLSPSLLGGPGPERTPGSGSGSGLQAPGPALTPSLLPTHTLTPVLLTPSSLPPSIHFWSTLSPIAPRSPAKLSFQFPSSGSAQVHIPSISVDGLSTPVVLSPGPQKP
Particulars: protein: recombinant; tags: N-terminal GST; dsDNA, one strand shown. The method, boiled down: as §1

The target in assay [3] is T3, GABPA (Homo sapiens, UniProt Q06546 1-454).
T3 sequence: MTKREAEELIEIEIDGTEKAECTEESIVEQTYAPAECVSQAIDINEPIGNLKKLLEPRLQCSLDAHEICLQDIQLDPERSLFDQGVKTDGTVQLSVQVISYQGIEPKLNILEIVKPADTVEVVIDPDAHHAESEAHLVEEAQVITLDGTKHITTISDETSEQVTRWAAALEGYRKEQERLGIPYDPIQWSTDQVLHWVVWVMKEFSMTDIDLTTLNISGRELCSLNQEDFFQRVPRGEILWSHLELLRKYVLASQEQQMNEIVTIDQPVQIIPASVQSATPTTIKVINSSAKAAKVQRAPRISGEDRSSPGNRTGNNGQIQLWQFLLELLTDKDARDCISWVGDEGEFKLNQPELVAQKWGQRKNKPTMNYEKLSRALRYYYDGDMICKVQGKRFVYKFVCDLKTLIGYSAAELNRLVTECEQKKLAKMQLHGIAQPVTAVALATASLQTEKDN
Particulars: protein: recombinant; tags: N-terminal GST; dsDNA, one strand shown. In a few lines: as §1

In assay [4] the target is T4, ERG (Homo sapiens, UniProt P11308 1-479).
T4 sequence: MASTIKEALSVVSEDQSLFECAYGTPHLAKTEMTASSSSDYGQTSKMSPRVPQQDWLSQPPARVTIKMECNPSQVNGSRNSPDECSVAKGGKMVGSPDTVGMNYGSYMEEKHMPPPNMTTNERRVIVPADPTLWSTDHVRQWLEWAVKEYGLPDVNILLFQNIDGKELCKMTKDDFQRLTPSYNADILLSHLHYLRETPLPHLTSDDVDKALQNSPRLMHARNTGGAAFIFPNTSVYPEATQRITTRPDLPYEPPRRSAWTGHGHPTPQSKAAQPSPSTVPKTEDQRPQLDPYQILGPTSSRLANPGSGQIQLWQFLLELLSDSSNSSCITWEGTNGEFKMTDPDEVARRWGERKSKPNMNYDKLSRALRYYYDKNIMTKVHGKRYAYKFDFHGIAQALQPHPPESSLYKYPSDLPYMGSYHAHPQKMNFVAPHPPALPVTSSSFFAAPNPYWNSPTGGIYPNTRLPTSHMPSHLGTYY
Particulars: protein: recombinant; tags: N-terminal GST; dsDNA, one strand shown. The method, boiled down: as §1

For assay [5], the target named is ELF1 (Homo sapiens, UniProt P32519 1-619). Particulars: protein: recombinant; tags: N-terminal GST; dsDNA, one strand shown. In a few lines: as §1
Chain of ELF1 (P32519 whole entry): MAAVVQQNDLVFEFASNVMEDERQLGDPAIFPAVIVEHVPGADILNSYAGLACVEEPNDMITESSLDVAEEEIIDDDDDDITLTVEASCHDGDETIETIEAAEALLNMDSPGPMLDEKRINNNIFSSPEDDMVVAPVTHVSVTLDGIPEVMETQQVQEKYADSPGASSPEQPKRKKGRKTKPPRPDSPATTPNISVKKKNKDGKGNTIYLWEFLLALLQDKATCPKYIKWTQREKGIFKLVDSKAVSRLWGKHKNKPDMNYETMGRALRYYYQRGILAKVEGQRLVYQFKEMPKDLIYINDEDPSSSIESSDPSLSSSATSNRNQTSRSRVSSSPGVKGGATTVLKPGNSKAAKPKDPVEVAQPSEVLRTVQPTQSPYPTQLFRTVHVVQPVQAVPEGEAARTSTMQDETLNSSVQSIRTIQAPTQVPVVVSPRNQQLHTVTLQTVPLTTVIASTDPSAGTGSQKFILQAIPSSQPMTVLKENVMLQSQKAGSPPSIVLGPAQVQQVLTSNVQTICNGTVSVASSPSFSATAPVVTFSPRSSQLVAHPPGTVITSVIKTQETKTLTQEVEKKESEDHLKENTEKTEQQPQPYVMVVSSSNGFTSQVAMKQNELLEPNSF
The target in assay [6] is T5, EHF (Homo sapiens, UniProt Q9NZC4 1-300).
T5 sequence: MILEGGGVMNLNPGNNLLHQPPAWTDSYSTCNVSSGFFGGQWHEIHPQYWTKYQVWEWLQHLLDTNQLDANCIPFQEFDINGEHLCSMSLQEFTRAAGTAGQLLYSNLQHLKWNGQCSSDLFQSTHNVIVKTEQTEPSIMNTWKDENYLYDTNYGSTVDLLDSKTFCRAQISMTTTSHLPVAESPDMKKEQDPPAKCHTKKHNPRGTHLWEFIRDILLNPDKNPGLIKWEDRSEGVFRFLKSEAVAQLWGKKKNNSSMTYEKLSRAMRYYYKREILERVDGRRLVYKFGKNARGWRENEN
Particulars: protein: recombinant; tags: N-terminal GST; dsDNA, one strand shown. In a few lines: as §1

In assay [7] the target is SPI1 (Homo sapiens, UniProt P17947 1-270). Particulars: protein: recombinant; tags: N-terminal GST; dsDNA, one strand shown. The method, boiled down:
as §1

Assay [8] has as its target SPIB (Homo sapiens, UniProt Q01892 1-262). Particulars: protein: recombinant; tags: N-terminal GST; dsDNA, one strand shown. In a few lines:
as §1

Assay [9] deals with T6, ELK3 (Homo sapiens, UniProt P41970 1-407).
T6 sequence: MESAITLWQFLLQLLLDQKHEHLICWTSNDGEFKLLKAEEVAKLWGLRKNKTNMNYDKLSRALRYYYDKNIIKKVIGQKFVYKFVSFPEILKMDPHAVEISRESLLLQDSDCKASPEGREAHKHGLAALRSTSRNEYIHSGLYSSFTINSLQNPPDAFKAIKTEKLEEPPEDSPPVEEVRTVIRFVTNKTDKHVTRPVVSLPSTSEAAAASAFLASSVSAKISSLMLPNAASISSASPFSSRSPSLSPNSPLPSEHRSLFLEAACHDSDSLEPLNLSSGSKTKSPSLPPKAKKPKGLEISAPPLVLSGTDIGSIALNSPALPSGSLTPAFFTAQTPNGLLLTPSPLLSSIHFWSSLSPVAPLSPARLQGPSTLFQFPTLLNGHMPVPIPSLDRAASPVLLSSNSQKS
Particulars: protein: recombinant; tags: N-terminal GST; dsDNA, one strand shown. The method, boiled down:
as §1

In assay [10] the target is T7, FEV (Homo sapiens, UniProt Q99581 1-238).
T7 sequence: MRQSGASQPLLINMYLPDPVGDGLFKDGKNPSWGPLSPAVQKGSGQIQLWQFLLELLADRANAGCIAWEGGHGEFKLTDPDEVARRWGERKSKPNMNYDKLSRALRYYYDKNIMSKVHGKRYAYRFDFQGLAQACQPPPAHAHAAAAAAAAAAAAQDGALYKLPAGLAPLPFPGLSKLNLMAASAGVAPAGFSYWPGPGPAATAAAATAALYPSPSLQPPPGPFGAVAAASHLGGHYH
Particulars: protein: recombinant; tags: N-terminal GST; dsDNA, one strand shown. In a few lines: as §1

Assay [11] addresses ETV5 (Homo sapiens, UniProt P41161 1-510). Particulars: protein: recombinant; tags: N-terminal GST; dsDNA, one strand shown. The method, boiled down:
as §1

The target in assay [12] is HSF1 (Homo sapiens, UniProt Q00613 1-529). Particulars: protein: recombinant; tags: N-terminal GST; chain copies: 3; dsDNA, one strand shown. The method, boiled down:
as §1

The target in assay [13] is T8, SPIC (Homo sapiens, UniProt Q8N5J4 1-248).
T8 sequence: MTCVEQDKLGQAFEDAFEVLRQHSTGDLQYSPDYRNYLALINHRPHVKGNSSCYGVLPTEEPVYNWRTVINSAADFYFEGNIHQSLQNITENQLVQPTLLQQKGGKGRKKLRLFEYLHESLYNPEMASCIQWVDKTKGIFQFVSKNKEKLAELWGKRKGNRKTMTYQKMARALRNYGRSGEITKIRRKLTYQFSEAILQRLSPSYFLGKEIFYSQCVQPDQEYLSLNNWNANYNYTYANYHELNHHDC
Particulars: protein: recombinant; tags: N-terminal GST; dsDNA, one strand shown. The method, boiled down:
as §1

Assay [14] addresses ELF4 (Homo sapiens, UniProt Q99607 1-663). Particulars: protein: recombinant; tags: N-terminal GST; dsDNA, one strand shown. The method, boiled down: as §1
Assay [15] deals with T9, ELK4 (Homo sapiens, UniProt P28324-2 1-405).
T9 sequence: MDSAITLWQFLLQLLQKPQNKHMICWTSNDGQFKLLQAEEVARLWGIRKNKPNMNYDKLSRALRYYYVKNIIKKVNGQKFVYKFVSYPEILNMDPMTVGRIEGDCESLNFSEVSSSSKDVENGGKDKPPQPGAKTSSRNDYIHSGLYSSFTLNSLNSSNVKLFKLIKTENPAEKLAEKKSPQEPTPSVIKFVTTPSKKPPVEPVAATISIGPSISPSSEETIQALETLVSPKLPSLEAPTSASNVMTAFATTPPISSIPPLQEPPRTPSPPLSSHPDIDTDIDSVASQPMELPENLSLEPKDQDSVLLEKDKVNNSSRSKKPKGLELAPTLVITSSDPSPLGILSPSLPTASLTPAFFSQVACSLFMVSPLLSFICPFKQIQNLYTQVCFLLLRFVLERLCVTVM
Particulars: protein: recombinant; tags: N-terminal GST; dsDNA, one strand shown. The method, boiled down:
as §1

Assay [16] deals with T10, ETV2 (Homo sapiens, UniProt O00321 1-342).
T10 sequence: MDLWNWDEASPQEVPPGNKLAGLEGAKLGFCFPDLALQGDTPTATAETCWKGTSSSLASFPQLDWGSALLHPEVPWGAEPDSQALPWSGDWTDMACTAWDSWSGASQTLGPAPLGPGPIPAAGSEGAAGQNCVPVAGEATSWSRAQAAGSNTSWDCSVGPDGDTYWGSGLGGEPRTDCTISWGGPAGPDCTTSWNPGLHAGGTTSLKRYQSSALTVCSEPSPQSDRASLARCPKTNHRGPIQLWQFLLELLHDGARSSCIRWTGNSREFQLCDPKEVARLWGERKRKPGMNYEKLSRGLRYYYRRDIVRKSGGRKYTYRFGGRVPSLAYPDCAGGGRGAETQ
Particulars: protein: recombinant; tags: N-terminal GST; dsDNA, one strand shown. The method, boiled down:
as §1

For assay [17], the target named is T11, ELF3 (Homo sapiens, UniProt P78545 1-371).
T11 sequence: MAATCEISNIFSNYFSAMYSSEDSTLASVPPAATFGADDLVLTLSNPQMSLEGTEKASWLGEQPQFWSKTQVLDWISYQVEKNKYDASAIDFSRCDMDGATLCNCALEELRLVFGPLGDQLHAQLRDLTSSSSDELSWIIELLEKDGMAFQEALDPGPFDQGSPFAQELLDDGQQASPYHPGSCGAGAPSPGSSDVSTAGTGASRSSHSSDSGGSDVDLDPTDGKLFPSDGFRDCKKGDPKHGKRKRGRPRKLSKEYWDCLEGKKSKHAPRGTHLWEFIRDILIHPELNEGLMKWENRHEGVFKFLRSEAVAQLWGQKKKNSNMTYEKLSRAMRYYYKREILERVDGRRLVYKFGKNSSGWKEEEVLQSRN
Particulars: protein: recombinant; tags: N-terminal GST; dsDNA, one strand shown. In a few lines: as §1

The target in assay [18] is CRX (Homo sapiens, UniProt O43186 1-299). Particulars: protein: recombinant; tags: N-terminal GST; dsDNA, one strand shown. In a few lines: as §1
Chain of CRX (O43186 whole entry): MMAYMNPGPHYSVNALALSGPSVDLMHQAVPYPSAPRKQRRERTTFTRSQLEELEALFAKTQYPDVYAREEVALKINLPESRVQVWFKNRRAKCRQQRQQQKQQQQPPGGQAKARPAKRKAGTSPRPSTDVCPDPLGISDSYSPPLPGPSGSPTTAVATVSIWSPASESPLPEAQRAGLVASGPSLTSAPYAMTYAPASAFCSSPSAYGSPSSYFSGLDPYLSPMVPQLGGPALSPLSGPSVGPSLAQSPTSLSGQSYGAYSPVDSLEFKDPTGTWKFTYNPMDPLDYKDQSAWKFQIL
Assay [19] addresses ETV1 (Homo sapiens, UniProt P50549 1-477). Particulars: protein: recombinant; tags: N-terminal GST; dsDNA, one strand shown. In a few lines: as §1

Chain of SPIB (Q01892 whole entry): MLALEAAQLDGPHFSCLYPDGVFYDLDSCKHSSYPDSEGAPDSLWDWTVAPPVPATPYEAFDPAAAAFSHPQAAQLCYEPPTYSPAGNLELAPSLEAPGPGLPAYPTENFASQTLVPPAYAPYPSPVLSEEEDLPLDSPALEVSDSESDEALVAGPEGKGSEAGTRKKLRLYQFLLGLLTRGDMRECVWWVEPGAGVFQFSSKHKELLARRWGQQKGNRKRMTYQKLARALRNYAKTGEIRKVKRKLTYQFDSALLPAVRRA
Chain of HSF1 (Q00613 whole entry): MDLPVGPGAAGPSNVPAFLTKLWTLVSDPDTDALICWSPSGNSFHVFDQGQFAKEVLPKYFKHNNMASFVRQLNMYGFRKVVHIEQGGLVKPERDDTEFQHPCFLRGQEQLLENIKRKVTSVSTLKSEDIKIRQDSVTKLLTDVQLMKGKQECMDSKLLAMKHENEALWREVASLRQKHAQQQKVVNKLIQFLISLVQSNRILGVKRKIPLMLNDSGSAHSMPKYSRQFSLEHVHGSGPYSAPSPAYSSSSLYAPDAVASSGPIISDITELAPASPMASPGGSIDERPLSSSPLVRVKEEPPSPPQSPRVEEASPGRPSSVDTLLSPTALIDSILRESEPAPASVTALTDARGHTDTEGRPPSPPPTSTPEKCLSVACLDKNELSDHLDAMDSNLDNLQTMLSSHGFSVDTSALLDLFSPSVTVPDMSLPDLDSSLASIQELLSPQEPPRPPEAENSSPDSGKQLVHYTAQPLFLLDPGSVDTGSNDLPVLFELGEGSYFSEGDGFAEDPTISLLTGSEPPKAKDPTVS
Chain of ELF4 (Q99607 whole entry): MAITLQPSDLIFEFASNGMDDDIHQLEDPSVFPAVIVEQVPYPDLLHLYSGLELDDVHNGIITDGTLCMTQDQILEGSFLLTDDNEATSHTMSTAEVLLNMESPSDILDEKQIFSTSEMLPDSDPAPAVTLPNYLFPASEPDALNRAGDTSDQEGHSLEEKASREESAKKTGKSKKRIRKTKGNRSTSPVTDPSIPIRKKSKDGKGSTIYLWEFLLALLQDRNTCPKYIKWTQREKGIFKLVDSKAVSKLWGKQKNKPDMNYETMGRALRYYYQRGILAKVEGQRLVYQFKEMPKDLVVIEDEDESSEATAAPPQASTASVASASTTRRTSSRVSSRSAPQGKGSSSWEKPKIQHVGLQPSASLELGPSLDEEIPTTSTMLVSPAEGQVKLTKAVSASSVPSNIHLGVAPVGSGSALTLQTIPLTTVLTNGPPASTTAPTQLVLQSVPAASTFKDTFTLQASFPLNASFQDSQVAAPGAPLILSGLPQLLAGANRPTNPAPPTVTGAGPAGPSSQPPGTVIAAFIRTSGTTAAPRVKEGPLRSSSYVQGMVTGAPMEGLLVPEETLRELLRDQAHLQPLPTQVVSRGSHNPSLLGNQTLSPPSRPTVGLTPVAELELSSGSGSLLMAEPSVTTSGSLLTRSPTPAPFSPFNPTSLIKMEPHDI
Chain of ETV1 (P50549 whole entry): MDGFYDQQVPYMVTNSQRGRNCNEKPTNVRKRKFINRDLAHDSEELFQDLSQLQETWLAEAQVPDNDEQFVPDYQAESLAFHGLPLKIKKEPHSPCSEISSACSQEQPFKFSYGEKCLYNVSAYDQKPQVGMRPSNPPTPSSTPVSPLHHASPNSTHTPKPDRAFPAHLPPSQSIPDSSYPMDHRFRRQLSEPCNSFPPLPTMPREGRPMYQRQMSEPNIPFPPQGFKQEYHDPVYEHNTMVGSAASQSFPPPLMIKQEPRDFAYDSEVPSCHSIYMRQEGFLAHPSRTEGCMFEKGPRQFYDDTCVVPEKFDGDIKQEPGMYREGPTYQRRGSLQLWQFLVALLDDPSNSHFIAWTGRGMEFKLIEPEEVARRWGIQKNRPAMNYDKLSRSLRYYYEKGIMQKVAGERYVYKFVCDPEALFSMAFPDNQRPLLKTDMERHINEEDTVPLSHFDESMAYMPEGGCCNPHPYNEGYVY
Chain of ETV5 (P41161 whole entry): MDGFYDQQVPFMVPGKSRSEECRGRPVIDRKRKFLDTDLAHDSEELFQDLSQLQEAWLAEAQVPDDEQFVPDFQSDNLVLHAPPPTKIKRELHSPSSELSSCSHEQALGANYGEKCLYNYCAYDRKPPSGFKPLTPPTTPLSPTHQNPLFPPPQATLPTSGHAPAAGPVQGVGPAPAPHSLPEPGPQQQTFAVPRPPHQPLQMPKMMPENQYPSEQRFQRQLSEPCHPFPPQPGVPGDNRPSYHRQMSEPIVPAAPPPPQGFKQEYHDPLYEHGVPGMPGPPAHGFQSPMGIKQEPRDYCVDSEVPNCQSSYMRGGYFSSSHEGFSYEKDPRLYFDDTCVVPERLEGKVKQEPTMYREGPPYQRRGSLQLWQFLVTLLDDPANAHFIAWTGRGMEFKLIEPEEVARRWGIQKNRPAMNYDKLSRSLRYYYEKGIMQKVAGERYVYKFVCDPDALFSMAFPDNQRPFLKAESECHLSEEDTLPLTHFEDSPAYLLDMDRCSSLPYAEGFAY

On to ATTCCC, for which the binding signal in assay [1] is 1.37 fold enrichment (6-mer frequency, TF over GST control); in assay [2], 1.32 fold enrichment (6-mer frequency, TF over GST control); in [3] it was 1.38 fold enrichment (6-mer frequency, TF over GST control); in [4], 1.3 fold enrichment (6-mer frequency, TF over GST control); in assay [5], 1.4 fold enrichment (6-mer frequency, TF over GST control); in assay [6], 1.35 fold enrichment (6-mer frequency, TF over GST control). The binding signal in assay [7] was 1.34 fold enrichment (6-mer frequency, TF over GST control); in assay [8], 1.48 fold enrichment (6-mer frequency, TF over GST control); in [9], 1.44 fold enrichment (6-mer frequency, TF over GST control); in [10], 1.42 fold enrichment (6-mer frequency, TF over GST control); in assay [11] it was 1.44 fold enrichment (6-mer frequency, TF over GST control); in assay [12], 1.61 fold enrichment (6-mer frequency, TF over GST control). Also, the binding signal in assay [13] was 1.41 fold enrichment (6-mer frequency, TF over GST control); in [14], 1.47 fold enrichment (6-mer frequency, TF over GST control); in assay [15] it was 1.24 fold enrichment (6-mer frequency, TF over GST control); in assay [16], 1.42 fold enrichment (6-mer frequency, TF over GST control); in assay [17], 1.35 fold enrichment (6-mer frequency, TF over GST control); in [18], 1.57 fold enrichment (6-mer frequency, TF over GST control). Moreover, in assay [19], the binding signal is 1.4 fold enrichment (6-mer frequency, TF over GST control).
